From PubChem
Compounds with a hit are over-represented: about 0.31% of the library has one in this group of screens.
TRPV1 PAM = HTS Assay for Compounds that Act as Potentiators of the Vanilloid Receptor 1; TRPV1-expressing cells, Fluo-8 calcium influx, capsaicin EC20 potentiation; Transient receptor potential cation channel subfamily V member 1 (Homo sapiens), Q8NER1; actives 0.02% (n = 320,000); potentiation, % at 8.33 µM; AID 540277, 2011; in the data active = potentiation above about 80%; inconclusive = between about 30% and that limit; also: 0% is about no effect
Target sequence (Q8NER1 whole entry, looked up): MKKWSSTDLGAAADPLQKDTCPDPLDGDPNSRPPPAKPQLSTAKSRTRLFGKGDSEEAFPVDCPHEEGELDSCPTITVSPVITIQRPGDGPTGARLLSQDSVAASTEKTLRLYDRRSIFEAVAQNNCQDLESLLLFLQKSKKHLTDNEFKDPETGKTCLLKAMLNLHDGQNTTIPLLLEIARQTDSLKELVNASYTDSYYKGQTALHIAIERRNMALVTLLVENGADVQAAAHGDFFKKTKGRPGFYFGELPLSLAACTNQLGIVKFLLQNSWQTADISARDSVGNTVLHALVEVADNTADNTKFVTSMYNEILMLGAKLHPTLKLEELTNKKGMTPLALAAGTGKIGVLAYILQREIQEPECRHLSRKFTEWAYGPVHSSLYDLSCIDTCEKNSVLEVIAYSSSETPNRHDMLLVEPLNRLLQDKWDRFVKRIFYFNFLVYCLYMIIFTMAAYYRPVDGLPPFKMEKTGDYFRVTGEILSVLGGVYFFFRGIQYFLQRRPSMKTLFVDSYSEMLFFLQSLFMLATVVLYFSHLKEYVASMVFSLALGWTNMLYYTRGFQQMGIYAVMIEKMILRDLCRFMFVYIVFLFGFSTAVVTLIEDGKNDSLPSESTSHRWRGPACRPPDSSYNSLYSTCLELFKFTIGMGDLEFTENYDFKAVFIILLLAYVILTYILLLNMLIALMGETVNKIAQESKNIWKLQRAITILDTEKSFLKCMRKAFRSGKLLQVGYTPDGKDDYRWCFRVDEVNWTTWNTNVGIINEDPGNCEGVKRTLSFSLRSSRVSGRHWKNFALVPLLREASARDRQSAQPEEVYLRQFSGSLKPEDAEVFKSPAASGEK
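Fluo-8 calcium influx in TRPV1-expressing cells, kinetic read (ex 480/em 520 nm). Compound added and read 3 min for agonist activity, followed by capsaicin at EC20 final and 2 min further read for enhancement.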
TRPV1 agonist = HTS Assay for Compounds that Act as Agonists of the Vanilloid Receptor 1 | activation, % at 8.33 µM | TRPV1-expressing cells, Fluo-8 calcium influx, agonist mode | Transient receptor potential cation channel subfamily V member 1 (Homo sapiens), Q8NER1 | actives 0.19% (n = 320,000); in the data active = activation above about 80%; inconclusive = between about 30% and that limit; also: 0% is about no effect
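Cells expressing TRPV1 were dye-loaded with Fluo-8 and read kinetically: 10 s baseline, 3 min after compound (agonist portion), then 2 min after EC20 capsaicin (allosteric enhancer portion). Calcium-bound dye fluorescence at 480/520 nm.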
TRPML1 agonist = qHTS for Agonists of the Human Mucolipin Transient Receptor Potential 1 (TRPML1); TRPML1-expressing cells, Ca2+ dye fluorescence, FDSS; activation, % (no concentration beside the values); actives 0.12% (n = 410,000); in the data active = activation above about 50%; inconclusive = mostly about 30% to 49%; also: 0% is about no effect
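Calcium fluorescence on an FDSS kinetic reader gave the read-out. Tet-induced TRPML1-DL cells were plated overnight, dye-loaded (Ca8 with quencher, 45-90 min, room temperature, dark), then read 110 s after compound addition, and again 110 s after 4uM final 54-4 (EC80).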
TRPML1 inh = qHTS for Inhibitors of the Human Mucolipin Transient Receptor Potential 1 (TRPML1); Mucolipin-1 (Homo sapiens), Q9GZU1; TRPML1-inducible cells, Ca2+ dye fluorescence, FDSS; hits give low values; inhibition of EC80 agonist-evoked calcium signal; activity change, negative = inhibition, % (concentration not given with the values); actives 0.02% (n = 390,000); AID 624415, 2012; in the data active = activity change below about -50%; inconclusive = between about -30% and that limit;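 also: stimulus is agonist 54-4 at its EC80 concentration; % is scaled to controls: 0 for no effect and ±100 for the full control effect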
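Tet-induced TRPML1-DL cells loaded with Ca8 no-wash calcium dye were read kinetically on FDSS. Compound addition was followed by EC80 agonist 54-4 (4 uM final); inhibition was read over 110 s.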
An asterisk follows results filed as active; u = inconclusive; x = no result shown.

SMILES | TRPV1 PAM | TRPV1 agonist | TRPML1 agonist | TRPML1 inh
O=C(c1ccc(Br)s1)N1CCN(Cc2ccc3c(c2)OCO3)CC1 | 2 | u | -1 | -51*
CCOC(=O)c1ccccc1NC(=O)CSc1ccc(-c2cccs2)nn1 | x | x | 3 | 15
CCCc1nn2c(=O)cc(COC(=O)c3cccc(NC(=O)CCc4ccccc4)c3)nc2s1 | x | x | 2 | -62*
CC(C)(C)S(=O)(=O)c1cnc(-c2ccc(Cl)cc2)nc1N | x | x | 74* | -17
CSCCC(c1nnnn1-c1c(C)cccc1C)N1CCN(C/C=C/c2ccccc2)CC1 (centres undefined) | x | x | 69* | x
CCN1/C(=C/c2ccc3cc(C)cc(C)c3[n+]2CC)Sc2cc(C)ccc21 | 12 | 13 | 24 | -24
CC(C)CC1=NN2C(=N)/C(=C\c3coc4ccccc4c3=O)C(=O)N=C2S1 | -11 | 8 | 69* | -19
CNC(=O)c1csc(-c2ccc(C)cc2)n1 | -15 | 81* | -1 | 5
O=C1NC(=O)N(C2CCCCC2)CC1Br (centres undefined) | x | x | 0 | 1
Cc1cc2oc(C(=O)Nc3cccnc3)c(C)c2cc1C | 0 | 85* | 0 | 14
Cc1ccc(C2=NS(=O)(=O)N(C)C(C(=O)NCc3ccccn3)=C2)cc1 | -10 | 15 | 0 | 24
Cc1cc(C)nc(/N=C(\N)Nc2ccc(CC(=O)OC(C)C)cc2)n1 | -8 | 1 | 68* | 12
O=C1N/C(=N\S(=O)(=O)Cc2ccccc2)S/C1=C/c1cc([N+](=O)[O-])ccc1O | 9 | u | 74* | -4
O=C1OC2(c3ccccc31)c1cc(I)c(O)c(I)c1Oc1c2cc(I)c(O)c1I | -23 | 88* | x | x
COc1ccccc1NC(=O)/C(C#N)=C/c1cccn1C | x | x | 2 | 2
O=C(Nc1ccc2c(c1)OCCO2)c1cc2ccccc2o1 | -17 | 81* | -1 | 33
CCCCCCCC(=O)N/N=C(\C)c1ccc(O)cc1O | 0 | 5 | 57* | -11
COc1ccc(Nc2sc(C(=O)c3ccc(Cl)cc3)c(N)c2C(=O)Nc2ccccc2OC)cc1 | 8 | 2 | u | 4
O=C(Nc1cccnc1)c1cc2c(ccc3ccccc32)o1 | -19 | u | 0 | 13
CCN1/C(=C/C(C)=O)Sc2ccc(OC)cc21 | -10 | -2 | -1 | 19
CCOC(=O)c1[nH]c(C)c(C(=O)NCc2ccc(C)cc2)c1C | 7 | 19 | 0 | 6
CCN1CCc2c(sc(NC(=O)Nc3ccc(Cl)c(Cl)c3)c2C(N)=O)C1 | 15 | 82* | 81* | -17
COc1ccc(CNC(=O)C(C)c2ccc([N+](=O)[O-])cc2)cc1 (centres undefined) | -21 | 80* | 1 | -5
CCCCNc1nc2c(c(=O)n(C)c(=O)n2C)n1CC(O)COc1ccccc1C (centres undefined) | x | x | 0 | 6
C=CCC1=C/C(=C\c2c(N)n3nc(CC(=O)N4CCCC4)sc3nc2=O)C=C(OC)C1=O | -28 | u | 68* | -10
SMILES | TRPV1 PAM | TRPV1 agonist | TRPML1 agonist | TRPML1 inh
O=C(Nc1ccc(F)cc1)c1cc2ccccc2o1 | -9 | 98* | x | x
Cc1cccc(N2CCN(S(=O)(=O)c3c(C(=O)N4CCC(C)CC4)c(C)n(C)c3C)CC2)c1C | x | x | u | 5
COc1ccc(-c2cn3nc(N4CCC(C(=O)Nc5ccc(C)cc5)CC4)sc3n2)cc1 | x | x | 1 | -10
O=C(Cc1ccccc1)NCCCNC(=O)Cc1ccccc1 | x | x | 0 | 4
Cc1ccc(/C=C2\SC(N3CCCC3)=NC2=O)cc1 | 2 | u | x | x
COc1cc2c(c(OC)c1OC)C(=O)C(=Cc1ccccc1)O2 | x | x | 0 | -10
C(=C\c1ccnc2ccccc12)/c1ccc2ccccc2n1 | x | x | -1 | x
O=C1N=C(N2CCCCC2)S/C1=C\c1ccc(Br)cc1 | 7 | 87* | 0 | 1
CCOC(=O)[C@H]1[C@H]2COc3ccc(Cl)cc3[C@@H]2N2C(=O)c3ccc(C)cc3NC(=O)[C@@]12C | u | 99* | 0 | 8
COc1ccc(C2(C)NC(=O)N(CC(=O)Nc3ccc4[nH]c(=O)[nH]c4c3)C2=O)cc1 (centres undefined) | -22 | -2 | 0 | -3
O=C(Nc1ccc(Cl)cc1)c1csc(-c2ccncc2)n1 | -10 | 26 | 1 | 9
CCCN1C(=O)/C(=C/c2ccc(N3CCOCC3)cc2)NC1=S | -2 | u | 20 | -1
Cc1nc2c(cnn2-c2ccccc2Cl)c(=O)n1-c1ccc(C(C)C)cc1 | u | 0 | 94* | -11
COc1ccc(CNC(=O)Nc2ccc([N+](=O)[O-])cc2)cc1 | x | x | 1 | -18
O=C(Cc1cccc(NC(=O)C2CCN(C(=O)C3CCCC3)CC2)c1)Nc1cccc(C(=O)N2CCCCC2)c1 | x | x | 0 | -2
CCN1C(=S)SC(=O)C1=C1C=C(C)OC(C)=C1 | x | x | 1 | -20
CC(C)(C)c1ccc(C(=O)Nc2ccc(C=C(C#N)C#N)cc2)cc1 | -16 | 89* | 0 | 14
C/C(=N\Nc1ccc2nncn2n1)c1ccc(Cl)s1 | -11 | 115* | -1 | -3
COC(=O)c1cccc(NC(=O)Nc2ccc(Cl)c(Cl)c2)c1 | -35 | 3 | 0 | 27
CC(C)(C)c1ccc(OCc2ccc(C(=O)NN)o2)cc1 | 1 | 123* | 2 | 20
CCc1ccc(OCC2c3cc(OC)c(OC)cc3CCN2C(=O)Cc2ccc(OC)c(OC)c2)cc1 (centres undefined) | x | x | 2 | 3
Cc1cc(C)cc(Nc2cc(=O)n(C3CCCCC3)c(=O)[nH]2)c1 | 15 | -2 | 0 | 7
O=C(Nc1ccc(F)cc1)/C(Cl)=C/c1ccccc1 | -1 | 83* | 2 | 27
O=C(CSc1nc2ccccc2nc1Cc1ccccc1)NCc1ccccc1Cl | x | x | 3 | 25
O=C(COC(=O)/C=C/c1ccccc1)Nc1cccnc1Cl | 2 | 8 | 0 | -8
CC(=O)N1CCc2c(sc(NC(=O)CSc3ccccc3)c2-c2nc3ccccc3s2)C1 | 1 | 20 | 3 | 36
Cc1ccc(C(NC(=O)Cc2cccs2)C(=O)Nc2ccc(C(C)C)cc2)cc1 (centres undefined) | x | x | 0 | -2
COc1ccccc1NC(=O)Cn1c(=O)n(-c2ccccc2Cl)c(=O)c2sc3ccccc3c21 | x | x | 1 | 9
CCOC(=O)[C@H]1[C@H]2COc3ccc(OC)cc3[C@@H]2N2C(=O)c3ccccc3NC(=O)[C@@]12C | -7 | 100* | 0 | -13
